Assay outcomes (PubChem BioAssay)
In the library only some 4.1% were active in any assay of this set; here they are far more common.
hgDAF-12 ag = activates the H. glycines DAF-12 receptor ligand-binding domain. HEK293 GAL4-hgDAF12 UAS-luciferase reporter, agonist luminescence; normalized to butyrate control. activation, % at 6.8 µM. 1.8% of 370,000 active. AID 687014;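 active = activation above a cutoff set at the mean of all screened compounds plus 3 SD, cut at about 10% in these data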
hcDAF-12 act = activators of H. contortus DAF-12 nuclear receptor. 1.4% of 370,000 active. activation, % at 6.8 µM. AID 652067. HEK293 hcDAF-12 lit1-tk-luc reporter, luminescence; 0% DMSO, 100% Δ7-dafachronic acid;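 active = activation above the mean of all tested compounds plus 3 SD, cut at about 5.5% in these data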
DAX1 inh-1 = DAX1 (NR0B1) inhibition, primary screen; HEK293T StAR-luciferase reporter, SF-1/DAX-1 repression relief; inhibition, % at 6.8 µM; 1.1% of 370,000 active; AID 652010;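 active = inhibition above the mean over all tested compounds plus 3 SD, cut at about 3.6% in these data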;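 also: higher inhibition means more luminescence from relief of DAX-1 repression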
ssDAF12 agonist = S. stercoralis DAF-12 activation, primary screen; HEK293 ssDAF-12/GRIP1 lit1-tk-luc reporter, luminescence; % of 3 µM dafachronic acid response; activation, % at 6.8 µM; 1% of 370,000 active; AID 652126;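 active = activation above the mean over all tested compounds plus 3 SD, cut at about 0.9% in these data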
DAX1 inh-2 = inhibits human nuclear receptor DAX1; P51843; HEK293 Gal4-DAX1 luciferase reporter, luminescence; inhibition, % at 6.75 µM; 0.99% of 340,000 active;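 active = inhibition above the mean over all tested compounds plus 3 SD, cut at about 4.2% in these data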;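 also: inhibition shows as a rise in luminescence from relieved DAX1 repression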
Target sequence (P51843 207-470 limits assumed): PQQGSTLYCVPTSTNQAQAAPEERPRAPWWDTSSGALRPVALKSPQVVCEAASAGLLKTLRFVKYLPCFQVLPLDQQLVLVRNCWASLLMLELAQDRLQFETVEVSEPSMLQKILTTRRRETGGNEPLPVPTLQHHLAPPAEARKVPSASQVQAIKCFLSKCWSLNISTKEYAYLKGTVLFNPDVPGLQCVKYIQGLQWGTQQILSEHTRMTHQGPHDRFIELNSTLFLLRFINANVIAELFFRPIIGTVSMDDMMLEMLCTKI
A number is an active result; i = inactive; nt = no result given.

SMILES	hgDAF-12 ag	hcDAF-12 act	DAX1 inh-1	ssDAF12 agonist	DAX1 inh-2
CSc1nc2ccc(S(=O)(=O)N3CCOCC3)cc2s1	i	5.8	i	i	i
COc1ccc(NC(=O)CCN2CCN(S(=O)(=O)c3ccc(C(C)C)cc3)CC2)cc1	i	i	i	1.2	i
Cc1ccccc1NC(=O)Nc1nc2ccc(S(C)(=O)=O)cc2s1	i	i	i	i	9.0
Cc1cccc2nc(CSc3nnc4ccccn34)cn12	12	5.8	i	i	i
CCOC(=O)CCCNC(=O)OC1CCC12CCC(c1ccccc1)CC2 (stereo unspecified)	i	i	i	i	nt
O=C(CSc1ccc(-c2ccccn2)nn1)c1ccccc1	i	i	i	i	4.6
CN(CC(=O)Nc1ccccc1)CC(=O)Nc1ccc(F)cc1	i	i	i	i	i
O=C(/C=C/c1ccc(F)cc1)N1CCc2ccccc2C1	i	i	3.8	i	i
CCOC(=O)c1c(NC(=O)CSc2nnc(C)c(=O)[nH]2)sc(C)c1-c1ccc(C)cc1	i	i	i	i	4.6
O=C(O)Cc1sc(Nc2ccc(Cl)cc2)nc1-c1cccs1	i	5.8	i	i	nt
C#CCCN([C@@H](CC(C)C)C(=O)OC)S(=O)(=O)c1ccccc1Br	i	i	i	i	nt
O=C(Nc1nc2ncccn2c1-c1ccccc1)C1CC1	i	i	i	i	nt
O=C(Nc1nc2c(s1)CCCC2)C1COc2ccccc2O1 (stereo unspecified)	i	i	4.4	i	i
Cc1cc(N=Nc2ccccc2)cc(C)c1NC(=O)C(F)(F)F	i	i	i	i	5.1
CC(C)C[C@H]1COc2cccc(N3CCCC3)c2S(=O)(=O)N1	i	i	i	i	nt
COC(=O)C1=C(C)N(Cc2ccc(Br)cc2)C(=S)NC1c1cccc(OC)c1 (stereo unspecified)	i	i	i	i	nt
CCn1c2ccccc2c2cc(NC(=O)COC(=O)c3ccc(F)cc3F)ccc21	i	i	i	i	nt
CN(c1ccccc1)S(=O)(=O)c1ccc(C(=O)NCc2ccccc2CN2CCCC2)cc1	i	i	4.3	i	i
COc1ccc2cc3c(N)nn(C(=O)c4cccc(F)c4)c3nc2c1	i	i	i	i	4.4
COc1ccc(CC(=O)Nc2cccc(-c3cn4ccccc4n3)c2)cc1	i	i	i	i	5.4
O=C(NCCc1ccccc1)c1ccccc1NC(=O)C1CCCO1 (stereo unspecified)	10.8	5.6	4.3	i	i
COc1ccc(C(=O)CSc2nnc(-c3cccnc3)n2-c2ccc(C)cc2)cc1	i	i	i	i	nt
C=CCN(Cc1ccccc1)C(C#CC(=C)C)Cc1ccccc1 (stereo unspecified)	i	i	i	i	nt
Cc1c(C(=O)NCc2ccco2)oc2c(F)cccc12	i	5.9	i	i	i
CCOc1cc(NC(=S)NC)c(OCC)cc1NC(=O)c1cccs1	i	i	i	i	5.0
SMILES	hgDAF-12 ag	hcDAF-12 act	DAX1 inh-1	ssDAF12 agonist	DAX1 inh-2
COC(=O)[C@]12C[C@H](CC(=O)NCc3ccccc3)C(=O)N(CCc3ccc(OC)c(OC)c3)C1=C[C@H](C1CCCC1)O[C@@H]2C	i	i	i	i	nt
Nn1c(SCC(=O)N2c3ccccc3Sc3ccc(Cl)cc32)nnc1-c1n[nH]c2c1CCC2	i	i	i	i	nt
CS(=O)(=O)N1CCC[C@]2(CC[C@@H](CCC#N)O2)C1	i	i	i	i	nt
COc1ccc(C2N(c3ccc(F)cc3)C(=O)C3CCCN32)cc1 (stereo unspecified)	i	i	i	i	5.2
COc1cc(C(=O)OC2CC3CCC2(C)C3(C)C)ccc1OC(C)=O (stereo unspecified)	i	i	i	i	4.7
CC(NC(=O)c1ccc(N(C)C)cc1)C1CC2CCC1C2 (stereo unspecified)	i	i	i	i	i
Oc1ccccc1C=Nn1c(-c2ccccc2F)n[nH]c1=S	i	i	i	i	nt
Cc1ccc(-c2nnc(SCC(=O)Nc3ccc(-c4nc5ccc(C)cc5s4)cc3)n2Cc2ccco2)cc1	10.7	i	i	i	nt
CCCOc1cccc(-c2nc3ccccc3c(=O)o2)c1	10.7	i	i	i	i
CC(=O)Nc1nnc(SCC(=O)NC2CCCC2)s1	i	i	i	i	i
CCOc1ccc(C(=O)NCC(=O)OCc2nnc(-c3ccccc3)o2)cc1OCC	i	i	4.2	i	i
COc1ccccc1CN(C)C[C@@H]1OCc2cnnn2CCCC(=O)N([C@H](C)CO)C[C@H]1C	i	i	i	i	4.2
COc1ccc(-c2cc3c(=O)n(CC(=O)NCCCN4CCC(N5CCCCC5)CC4)nc(C)n3n2)cc1	i	i	4.5	i	i
CCOC(=O)[C@H]1[C@H]2COc3ccc(Br)cc3[C@H]2N2C(=O)CN(CCc3c[nH]c4ccccc34)C(=O)[C@@]12C	i	i	i	0.9	i
CCCc1nc2ccc(C(=O)OC)cn2c1Cc1ccccc1OC	i	i	4.2	i	nt
Cc1ccc(-c2cc3c(N=O)c4ccccc4c-3n[nH]2)cc1	i	i	i	i	i
O=C1C(c2c(O)[nH]c3ccccc23)=Nc2ccccc21	i	i	i	1.3	i
Cc1ccc(OCc2nc(-c3ccccc3)no2)cc1	i	i	i	i	4.8
Cc1ccc(N/C=C/C(=O)c2ccco2)c(O)c1	i	i	i	i	6.1
C/C(C=NNC(=O)c1cc(-c2ccc(C)c(C)c2)n[nH]1)=C/c1ccco1	i	i	i	i	nt
CCOC(=O)N1CCC(n2c(SCC(=O)NCc3ccccc3)nc3ccccc3c2=O)CC1	i	i	i	i	i
NC(=O)C1CCN(c2ccnc(Cl)n2)CC1	i	i	nt	i	nt
Cc1c(NC(=O)C2CCCN(S(=O)(=O)c3ccc(Cl)s3)C2)c(=O)n(-c2ccccc2)n1C (stereo unspecified)	i	i	i	i	nt
Cc1ccc2c(c1)C1CS(=O)(=O)N(Cc3ccccc3)C(=O)N1C2 (stereo unspecified)	i	i	i	i	nt
O=C(N/N=C/c1cccnc1)c1ccc2c(c1)OCCO2	11	i	i	i	i
SMILES	hgDAF-12 ag	hcDAF-12 act	DAX1 inh-1	ssDAF12 agonist	DAX1 inh-2
COc1ccc(C(=O)OCCN2CCN(C3CN(Cc4cn(Cc5cccc(C)c5)nn4)S(=O)(=O)C3)CC2)cc1OC (stereo unspecified)	i	i	i	i	nt
C(=C\c1ccccc1)/CSc1ccccn1	i	i	i	i	4.4
COCCCN1CC23C=CC(O2)C(C(=O)O)C3C1=O (stereo unspecified)	i	i	i	i	i
S=C(Nc1ccc(Br)cc1Cl)N1CCCC1	i	i	4.1	i	i
CCCCNC(=O)C1CCN(Cc2ccc(OCc3ccccc3)cc2)CC1	11	i	i	i	i
CCCOc1ccccc1/C=C(\C#N)C(=O)Nc1cccnc1	i	i	i	i	5.0
CN=C1S/C(=C/c2cc(C)n(Cc3ccccc3)c2C)C(=O)N1C	i	i	nt	i	nt
CC(=O)Nc1cc(C)nn1-c1nc2ccccc2s1	i	i	i	i	i
CCC1CCc2sc(C(=O)Nc3cc(S(=O)(=O)N4CCOCC4)ccc3OC)cc2C1 (stereo unspecified)	i	i	nt	i	nt
